ERa SRC1 inh = ER-alpha (human) coactivator binding inhibition; P03372; TR-FRET ER-alpha LBD / SRC-1 peptide, estradiol-bound; inhibition, % at 25.6 µM; actives 1.7% (n = 86,000); AID 629; in the data active = inhibition above about 50%;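 note: 0% = receptor plus peptide control and 100% = peptide only without receptor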
EphB4 ephrin blk = antagonists of human EphB4-ephrin-B2 interaction. EphB4 LBD / TNYL-RAW-Alexa532 peptide, fluorescence polarization. P54760. actives 0.15% (n = 97,000). inhibition, % at 7 µM;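 active = inhibition above the screen-wide mean inhibition plus 3 SD, cut at about 15% in these data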;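 note: 0% = DMSO wells and 100% = excess unlabeled TNYL-RAW peptide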
ERb coact inh = blocks coactivator binding to human estrogen receptor beta | actives 1.3% (n = 86,000) | Q92731 | TR-FRET ER-beta LBD / SRC1-Cy5 peptide binding; receptor agonist-loaded with 1 µM estradiol | inhibition, % at 25.6 µM;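 active = compounds whose percent inhibition of the receptor-coactivator binding signal exceeds about 50% in the single-dose screen, limit read from the data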;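 note: 0% = receptor plus peptide wells without compound and 100% = peptide-only wells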
Target sequence (Q92731 whole entry, looked up, the tested form may be a part): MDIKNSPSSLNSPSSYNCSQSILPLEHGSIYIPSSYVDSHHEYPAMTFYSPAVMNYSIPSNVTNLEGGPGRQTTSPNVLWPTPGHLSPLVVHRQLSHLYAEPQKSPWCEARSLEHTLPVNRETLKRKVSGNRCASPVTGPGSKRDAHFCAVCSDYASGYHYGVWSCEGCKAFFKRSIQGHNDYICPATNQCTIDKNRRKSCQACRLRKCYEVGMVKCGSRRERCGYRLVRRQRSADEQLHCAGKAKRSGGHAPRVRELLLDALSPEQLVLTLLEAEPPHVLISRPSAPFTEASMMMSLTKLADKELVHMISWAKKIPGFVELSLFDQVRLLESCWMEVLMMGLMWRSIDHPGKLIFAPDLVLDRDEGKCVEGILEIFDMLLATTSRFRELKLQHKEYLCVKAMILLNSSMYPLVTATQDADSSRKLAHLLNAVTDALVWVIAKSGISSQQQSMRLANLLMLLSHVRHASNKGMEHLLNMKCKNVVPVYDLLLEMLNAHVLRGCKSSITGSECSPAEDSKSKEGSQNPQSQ
ERa coact pot = ER-alpha (human) coactivator binding potentiation; P03372; actives 1.3% (n = 86,000); AID 639; TR-FRET ERalpha-LBD/SRC-Cy5 coactivator binding, 2 h; 100 = basal binding, no effect; coactivator binding (% of control), % at 25.6 µM; in the data active = activity above about 200%;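 note: binding measured in presence of low estradiol as agonist stimulus; 0% = peptide alone without receptor and 100% = receptor with peptide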
Numbers without * were called inactive; [ ] = dose if it differs, or a comment. A selection: hits, their analogues and other compounds. The true share with any hit is near 2.8%.

Results for O=C(CSc1ncnc2ccccc12)NCCCO ?
ERa SRC1 inh: 4.4; EphB4 ephrin blk: -0.2; ERb coact inh: -14.8; ERa coact pot: 124.1

What do the screens show for `O=C(NCc1ccco1)c1ccc(Cn2c(=O)c3sccc3n(Cc3cccc(F)c3)c2=O)cc1`?
ERa SRC1 inh: 57.3*[fluorescence artefact?]; EphB4 ephrin blk: -0.9; ERb coact inh: 25.5; ERa coact pot: 141.6

Results for CCOC(=O)Cn1c(=O)oc2cc(S(=O)(=O)N3CCC(N4CCCCC4)CC3)ccc21 ?
ERa SRC1 inh: -0.9; EphB4 ephrin blk: -3.0; ERb coact inh: -8.7; ERa coact pot: 106.5

What do the screens show for `CCCCNC(=O)CSc1nnc(-c2c[nH]c3ccccc23)n1CC1CCCO1` (stereo not given)?
EphB4 ephrin blk: 5.3

What do the screens show for `O=C1Nc2ccc(S(=O)(=O)NCc3ccccn3)c3cccc1c23`?
ERa SRC1 inh: 32.8; EphB4 ephrin blk: 3.1; ERb coact inh: 61.2*[fluorescence artefact?]; ERa coact pot: 80.8

What do the screens show for `O=C(COc1ccc2ccccc2c1)NC1CC1`?
ERa SRC1 inh: 1.8; EphB4 ephrin blk: -6.0; ERb coact inh: 1.9; ERa coact pot: 94.0

What do the screens show for `O=C1c2ccccc2CC1(Cc1ccccc1)Cc1ccccc1`?
ERa SRC1 inh: 1.5; EphB4 ephrin blk: -3.9; ERb coact inh: -6.2; ERa coact pot: 278.9*

What do the screens show for `Cc1cccc(NS(=O)(=O)c2cc(C(=O)NCCC3=CCCCC3)ccc2Cl)c1`?
EphB4 ephrin blk: -9.1

How did CC1=C(C#N)C(Nc2ccc(Cl)cn2)(C(F)(F)F)C(=O)N1 (stereo not given) do in these assays?
ERa SRC1 inh: -3.7; EphB4 ephrin blk: 7.8; ERb coact inh: -9.6; ERa coact pot: 101.6

Results for Clc1ccc(-c2nnc3sc(-c4ccc(Br)o4)nn23)cc1 ?
ERa SRC1 inh: 55.8*[fluorescence artefact?]; EphB4 ephrin blk: -4.4; ERb coact inh: 56.4*[fluorescence artefact?]; ERa coact pot: 143.5

Results for Cc1nn(Cc2ccccc2)c(C)c1NC(=O)CSc1nc(-c2ccccc2)nc2c1cnn2-c1ccccc1 ?
ERa SRC1 inh: 72.4*[fluorescence artefact?]; EphB4 ephrin blk: 4.6; ERb coact inh: 36.8; ERa coact pot: 150.0

Results for CCOC(=O)N1CCC(Nc2c(N3CCN(c4cccc(C(F)(F)F)c4)CC3)c(=O)c2=O)CC1 ?
ERa SRC1 inh: -5.5; EphB4 ephrin blk: 0.5; ERb coact inh: 62.8*[fluorescence artefact?]; ERa coact pot: 98.9

Results for CC(=O)Nc1ccc(C(=O)CSc2nnc3scc(-c4ccccc4)n23)cc1 ?
ERa SRC1 inh: 40.8; EphB4 ephrin blk: 4.1; ERb coact inh: 16.9; ERa coact pot: 232.5*[fluorescence artefact?]

What do the screens show for `CN1CCN(Cc2nc3c(c(=O)n(C)c(=O)n3C)n2CCc2ccccc2)CC1`?
ERa SRC1 inh: -4.7; ERb coact inh: 9.0; ERa coact pot: 96.2

How did COC(=O)c1ccc(OC(=O)c2ccc(OCc3c(C)noc3C)c(OC)c2)cc1 do in these assays?
ERa SRC1 inh: 50.8*[fluorescence artefact?]; ERb coact inh: 48.8; ERa coact pot: 280.0*[fluorescence artefact?]

How did COCCOC(=O)C1=C(C)NC(SCC(=O)NC(C)(C)C)=C(C#N)C1c1ccco1 (stereo not given) do in these assays?
ERa SRC1 inh: -0.9; EphB4 ephrin blk: -0.2; ERb coact inh: -0.9; ERa coact pot: 111.0

How did COc1ccc(C2C=C(c3ccccc3)Nc3ncnn32)cc1 (stereo not given) do in these assays?
ERa SRC1 inh: -12.3; EphB4 ephrin blk: 5.2; ERb coact inh: 85.7*[fluorescence artefact?]; ERa coact pot: 109.0

How did Cc1nn(Cc2ccc(C(=O)Nc3nc4c(C)cccc4s3)o2)c(C)c1Br do in these assays?
ERa SRC1 inh: 50.3*; EphB4 ephrin blk: 1.3; ERb coact inh: 26.9; ERa coact pot: 136.5

Results for COC(=O)c1ccc(OC)c(CSc2nnc(-c3ccc(C)cc3)o2)c1 ?
ERa SRC1 inh: 36.3; ERb coact inh: 13.8; ERa coact pot: 455.4*[fluorescence artefact?]

What do the screens show for `N#Cc1sc2nc(-c3ccccc3)cc(-c3ccco3)c2c1N`?
ERa SRC1 inh: 88.5*[fluorescence artefact?]; EphB4 ephrin blk: 1.1; ERb coact inh: 76.2*[fluorescence artefact?]; ERa coact pot: 13.9

Results for O=C(CSc1nnc(-c2ccc(S(=O)(=O)N3CCCC3)cc2)o1)NCc1ccco1 ?
ERa SRC1 inh: 34.9; EphB4 ephrin blk: 1.4; ERb coact inh: 26.6; ERa coact pot: 132.6

How did COc1cccc(OC)c1C(=O)NC(=S)Nc1ccc2c(c1)Cc1ccccc1-2 do in these assays?
ERa SRC1 inh: -1.4; EphB4 ephrin blk: 5.2; ERb coact inh: 0.1; ERa coact pot: 202.1*

How did CCOC(=O)Cn1c2ccc(OC)cc2c2nc3ccccc3nc21 do in these assays?
ERa SRC1 inh: 45.8; EphB4 ephrin blk: -9.1; ERb coact inh: 29.2; ERa coact pot: 279.2*

Bioassay records from PubChem.
